PubChem BioAssay (NCATS)
“And” between values parts separate entries of the source, which are not always exact repeats. Identical values can stand only once. Inconclusive results are not listed. The source made the active and inactive calls. Unless noted, calls follow the shape of the dose curve; as a rule, active = well fitted curve in the direction sought with a large enough effect; inconclusive = small, poorly fitted or top-dose-only effect, or another doubt; inactive = no such curve, though single readings can be large; an effect the other way counts as inactive or inconclusive. Where a SMILES comes first, the peptide text is derived from it.

How the values were obtained:
[1] = Cell Viability - BJ (AID 421; calls by dose curve;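 also: potency is read from the fitted curve at half-maximal effect; cells exposed to compound for 40 hours at 37 °C before readout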); settings: BJ fibroblast viability, qHTS
Procedure, shortened: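 Quantitative HTS: ATP depletion in BJ cells after 40 hr compound exposure in complete culture medium, detected with CellTiter-Glo; AC50 from standard Hill fits.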

[2] = Cell Viability - MRC5 (AID 434; calls by dose curve;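 also: potency is read from the fitted curve at half-maximal effect; cells exposed to compound for 40 hours at 37 °C; potency reflects cytotoxicity seen as loss of intracellular ATP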); settings: MRC5 lung fibroblast viability, qHTS
Procedure, shortened: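 Decrease in intracellular ATP, quantified by luciferase light output, reflects compound toxicity toward MRC5 cells exposed for 40 hr in complete culture medium. Concentration-response curves, scaled between DMSO and 100 uM tamoxifen, gave AC50 values.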

[3] = target: Mitogen-activated protein kinase 10 (Mus musculus) (UniProt Q61831); assay: JNK3 AlphaScreen Assay (AID 530; active = well fitted curve in either direction with a large enough effect, not every such curve was filed as active;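 also: kinase came from lysate of stimulated human HepG2 cells; signal reports phosphorylation of biotinylated GST-cJun 1-79 at Ser73 with 10 µM ATP; % is scaled to controls: 0 for no effect and ±100 for the full control effect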); settings: JNK3 lysate, c-Jun phosphorylation; series mostly up to 57.1 µM
Procedure, shortened: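 Phosphorylation of biotinylated GST-cJun(1-79) at Ser73 is measured by AlphaScreen proximity luminescence. Enzyme is JNK3 in HepG2 lysates activated with interleukin-1beta and tumor necrosis factor alpha; ATP is 10 uM final.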

[4] = Cell Viability - N2a (AID 540); settings: N2a mouse neuroblastoma cell viability; activity change, negative = cytotoxicity: at 92.2 µM (top of the series);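 also: cells exposed to compound for 40 h at 37 °C; nearly all actives have a fitted effect of over 45% in size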; also: potency is read from the fitted curve at half-maximal effect;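 as to activity change, negative = cytotoxicity: plate controls were DMSO alone for no effect and tamoxifen control for full effect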
Procedure, shortened: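 Cytotoxicity was scored as loss of cellular ATP in N2a cells, a mouse neuroblastoma line. Compounds are applied in a qHTS concentration series for 40 hr at 37 °C.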

[5] = Cellular Toxicity (caspase-3) HepG2 (AID 654); settings: HepG2 caspase-3 activation, luminescence, 0% = DMSO only, 100% = tamoxifen; series mostly up to 92.2 µM;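 also: cells exposed to compound for 16 hours before reading; 0% = DMSO alone and 100% = caspase signal from 100 µM tamoxifen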
Procedure, shortened: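 Caspase 3/7 activation in HepG2 is measured as rising luminescence after a 16 hr treatment at 37 °C. Values are scaled between DMSO basal and 100 uM tamoxifen, and AC50 is fitted with the Hill equation.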

[6] = Cellular Toxicity (caspase-3) BJ (AID 658); settings: BJ fibroblasts, luminescence, normalized: DMSO 0%, staurosporine 100%; series mostly up to 91.7 µM;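 also: 0% = DMSO basal and 100% = 10 µM staurosporine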
Procedure, shortened: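 Plated BJ cells (1000/well) rested 5 hr, received compound for 16 hr at 37 °C, then Caspase-Glo 3/7 reagent for 1 hr at room temperature before luminescence reading.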

[7] = Cellular Toxicity (caspase-3) Mesangial (AID 660); settings: mesangial cells; Potency: caspase-3 activation; series mostly up to 91.7 µM;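 also: combined caspase 3 and 7 activity read by Caspase-Glo luminescence; cells exposed to compound for 16 h before the caspase read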
Procedure, shortened: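 Seed cells derived from normal human renal glomeruli, incubate 5 h, add compounds across concentrations and incubate 16 h at 37 °C. Caspase 3/7 activation is then quantified by luciferase light, with AC50 derived by Hill modeling.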

[8] = Cellular Toxicity (caspase-3) Renal Proximal Tubule (AID 667); settings: renal proximal tubule cells; at 91.7 µM (top of the series) unless noted;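 also: cells exposed to compound for 16 hours at 37 °C before detection; 0% = DMSO basal and 100% = 10 µM staurosporine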
Procedure, shortened: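 Caspase 3/7 activation measured by luminescent aminoluciferin release in primary rat proximal tubule cells after 16 hr compound exposure at 37 °C. AC50 from Hill-fitted concentration-response, scaled between DMSO and 10 uM staurosporine.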

[9] = MultiTox-Fluor Cytotoxicity Assay - LYMP1-002 - Live Cells (AID 955); settings: LYMP1-002 lymphoblastoid live-cell protease fluorescence viability; series mostly up to 46.1 µM; also: potency is read from the fitted curve at half-maximal effect
Procedure, shortened: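 Cells were seeded at 2500 per well and incubated 5 hr. Compounds were then added for 16 hr at 37 C, followed by MultiTox-Fluor reagent for 60 min at room temperature and fluorescence reading of viable-cell protease signal.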

[10] = MultiTox-Fluor Cytotoxicity Assay - LYMP1-003 - Live Cells (AID 962); settings: LYMP1-003 lymphoblastoid cells, MultiTox-Fluor live-cell protease fluorescence; series mostly up to 92.2 µM; also: potency is read from the fitted curve at half-maximal effect
Procedure, shortened: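 Acute cytotoxicity is scored as a drop in live-cell protease activity in human lymphoblastoid LYMP1-003 cells after 16 hr compound exposure at 37 C. AC50 values come from Hill-equation modelling of concentration-response data.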

[11] = Cell Viability - LYMP2-003 (AID 965); settings: LYMP2-003 lymphoblastoid cell viability; series mostly up to 92.2 µM;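 also: cells exposed to compounds for 24 h before reading; nearly all actives have a fitted effect of over 50% in size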; also: potency is read from the fitted curve at half-maximal effect;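 as to activity change, negative = cytotoxicity: 0% = DMSO only and full effect = 92 µM tetraoctylammonium bromide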
Procedure, shortened: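 CellTiter-Glo luminescence quantified ATP loss after 24 h compound treatment of LYMP2-003 lymphoblastoid cells at 37 C. Titration series were fitted with the standard Hill equation to give AC50.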

[12] = Cell Viability - LYMP2-015 (AID 971); settings: LYMP2-015 lymphoblastoid cell viability; series mostly up to 92.2 µM; also: nearly all actives have a fitted effect of over 55% in size; also: potency is read from the fitted curve at half-maximal effect
Procedure, shortened: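 Cells are seeded at 2500 per well and incubated 5 hr at 37 C. Compounds are added across a concentration series for 24 hr at 37 C. CellTiter-Glo is added, and luminescence is read after 30 min at room temperature.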

[13] = Cell Viability - LYMP2-008 (AID 980); settings: LYMP2-008 lymphoblastoid cell viability, qHTS; series mostly up to 92.2 µM; also: nearly all actives have a fitted effect of over 60% in size; also: potency is read from the fitted curve at half-maximal effect; as to activity change, negative = cytotoxicity: % is scaled to controls: 0 for no effect and ±100 for the full control effect
Procedure, shortened: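 Cells seeded at 2500/well and rested 5 hr at 37 C; compounds added over a concentration range and incubated 24 hr at 37 C; CellTiter-Glo added, 30 min at room temperature; luminescence read and AC50 fitted with Hill model.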

[14] = Cell Viability - LYMP2-016 (AID 984); settings: LYMP2-016 lymphoblastoid cell viability, qHTS; series mostly up to 92.2 µM;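 also: cells exposed to compound for 24 hours at 37 °C; nearly all actives have a fitted effect of over 55% in size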; also: potency is read from the fitted curve at half-maximal effect; as to activity change, negative = cytotoxicity: % is scaled to controls: 0 for no effect and ±100 for the full control effect
Procedure, shortened: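 Cytotoxicity was scored by luminescent ATP content (CellTiter-Glo) after 24 h compound exposure at 37 C of a human lymphoblastoid line at 2500 cells/well. Concentration-response data were fitted to the Hill equation for AC50.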

[15] = qHTS assay for environmental chemicals that activate the Aryl hydrocarbon Receptor (AhR) signaling pathway (AID 651777); settings: 1A2-DRE human hepatoma cells, luciferase, 24 h; activation: hits give high values; also: nearly all actives have a fitted effect of over 15% in size; also: potency is read from the fitted curve at half-maximal effect; as to activation: % of control where 0% means no effect
Procedure, shortened: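 Following a 24 hr incubation with test chemicals at 37 C and 5% CO2, 1A2-DRE human hepatoma cells received One-Glo reagent; after 30 min at room temperature, luciferase output reflected CYP1A2 induction via AhR.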

[16] = qHTS assay for small molecule agonists of the antioxidant response element (ARE) signaling pathway measured by Nrf2-dependant transcriptional activity - cell viability counter screen (AID 720653; active = well fitted curve in the direction sought with a large enough effect in the repeat runs; an effect the other way counts as inactive or inconclusive; also: potency is read from the fitted curve at half-maximal effect; as to max response: % is scaled to controls: 0 for no effect and ±100 for the full control effect); settings: ARE-bla HepG2 viability, CellTiter-Glo ATP luminescence, 16 h; max response: hits give low values
Procedure, shortened: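 ARE-bla HepG2 cells (2,000/well) rested 5 hrs at 37C/5% CO2, then exposed to compounds in DMSO for 16 hrs. Viability was read in the same wells as intracellular ATP by luminescence, 30 min at room temperature after reagent addition.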

[17] = target: Glucocorticoid receptor (Homo sapiens) (UniProt P04150); assay: GR-GFP Redistribution (AID 450;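 active = compounds whose dose series gives a full or clear partial fitted curve of increased nuclear translocation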; also: potency is read from the fitted curve at half-maximal effect); settings: U2OS GR-GFP nuclear translocation, laser cytometry, 2 h
Sequence of Glucocorticoid receptor (Homo sapiens) (P04150 whole entry, looked up): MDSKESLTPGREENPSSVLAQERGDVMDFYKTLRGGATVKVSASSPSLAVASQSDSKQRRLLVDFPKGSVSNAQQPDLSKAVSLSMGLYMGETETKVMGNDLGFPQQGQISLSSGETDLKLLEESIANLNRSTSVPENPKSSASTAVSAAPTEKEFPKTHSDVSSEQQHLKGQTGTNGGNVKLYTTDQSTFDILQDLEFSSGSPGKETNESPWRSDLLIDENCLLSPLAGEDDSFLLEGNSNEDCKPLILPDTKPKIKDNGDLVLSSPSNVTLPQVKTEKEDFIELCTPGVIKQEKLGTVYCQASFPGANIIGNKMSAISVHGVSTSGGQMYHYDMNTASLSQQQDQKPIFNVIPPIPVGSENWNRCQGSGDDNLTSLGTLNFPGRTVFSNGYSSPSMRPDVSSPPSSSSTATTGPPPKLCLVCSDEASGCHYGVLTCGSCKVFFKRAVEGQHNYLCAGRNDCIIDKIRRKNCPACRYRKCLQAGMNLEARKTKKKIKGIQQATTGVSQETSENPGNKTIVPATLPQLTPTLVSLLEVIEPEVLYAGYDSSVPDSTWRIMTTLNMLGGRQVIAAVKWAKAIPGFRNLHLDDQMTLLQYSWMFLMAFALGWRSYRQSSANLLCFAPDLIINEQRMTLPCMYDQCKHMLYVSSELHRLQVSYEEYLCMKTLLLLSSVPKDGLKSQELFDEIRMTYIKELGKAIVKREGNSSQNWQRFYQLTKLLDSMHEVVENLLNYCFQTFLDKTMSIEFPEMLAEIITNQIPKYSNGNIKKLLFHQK

[18] = target: Alpha-galactosidase (Coffea arabica) (UniProt Q42656); assay: Counterscreen for Glucocerebrosidase Inhibitors: qHTS Assay for Coffee Bean alpha-Galactosidase at pH 4.5 (AID 957); settings: purified coffee bean alpha-galactosidase, fluorogenic substrate; series mostly up to 76.9 µM;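 also: plate controls were enzyme alone for no effect and no enzyme for full effect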
Sequence of Alpha-galactosidase (Coffea arabica) (Q42656 whole entry, looked up): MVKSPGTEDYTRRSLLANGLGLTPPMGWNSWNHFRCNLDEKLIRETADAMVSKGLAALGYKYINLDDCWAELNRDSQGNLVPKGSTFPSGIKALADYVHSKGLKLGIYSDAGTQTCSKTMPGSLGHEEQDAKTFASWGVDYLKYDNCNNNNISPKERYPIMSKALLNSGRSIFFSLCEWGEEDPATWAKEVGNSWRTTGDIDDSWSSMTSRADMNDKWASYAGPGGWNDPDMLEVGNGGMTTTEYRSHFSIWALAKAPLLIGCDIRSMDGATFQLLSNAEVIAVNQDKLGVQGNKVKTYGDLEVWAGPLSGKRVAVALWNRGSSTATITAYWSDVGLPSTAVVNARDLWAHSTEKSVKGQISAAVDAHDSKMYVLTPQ
Procedure, shortened: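 Enzyme is added first (2 nM final), then compounds titrated from 0.7 nM to 77 uM, then 80 uM 4-methylumbelliferyl alpha-D-galactopyranoside; after 20 min at room temperature a pH 10 NaOH/glycine stop precedes fluorescence reading at 365/440 nm.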

[19] = target: Alpha-galactosidase (Coffea arabica) (UniProt Q42656); assay: Counterscreen for Glucocerebrosidase Inhibitors: qHTS Assay for Coffee Bean alpha-Galactosidase at pH 5.9 (AID 998); settings: coffee bean alpha-galactosidase enzyme assay; series mostly up to 76.9 µM;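 also: plate controls were uninhibited enzyme for no effect and no-enzyme basal signal for full effect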
Procedure, shortened: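 In 50 mM citric acid pH 5.9 with 0.005% Tween-20, coffee bean enzyme hydrolyses 80 uM 4-MU alpha-D-galactopyranoside over 20 min at RT. Activity is normalized to controls; AC50 comes from Hill-modelled concentration-response data.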

CC(=O)[O-].CC(=O)[O-].O.O.[Cd+2]
active: activity change, negative = cytotoxicity [4] -111% | Potency [12] 39.8 µM | Potency [13] 50.1 µM | Potency [16] 10 µM
inactive: Potency [1] > 92 µM | Potency [2] > 92 µM | outcome [3] | outcome [5] | outcome [6] | Potency [7] | caspase-3 activation [8] -14.3% [at 91.7 µM, primary cells freshly taken from rat, solvent-only wells 0%, staurosporine 100%] | Potency [9] | Potency [10] | Potency [11] | Potency [14] | activation [15] 1.94%

OC(c1ccc(Cl)cc1)(c1ccc(Cl)cc1)C(Cl)(Cl)Cl
active: activity change, negative = cytotoxicity [4] -118%
inactive: Potency [1] > 92 µM | Potency [2] > 92 µM | outcome [5] | outcome [6] | Potency [7] | caspase-3 activation [8] 1.02% | Potency [9] | Potency [10] | Potency [11] | Potency [12] | Potency [13] | Potency [14] | max response [16] -1.65%

CN1CCC(OC(=O)C2c3ccccc3Oc3ccccc32)CC1
inactive: Potency [17] > 20.6 µM

C[C@@H]1O[C@@H](O[C@H]2C[C@@H](O)[C@]3(CO)[C@@H]4[C@@H](O)C[C@]5(C)[C@H](C6=CC(=O)OC6)CC[C@@]5(O)[C@H]4CC[C@@]3(O)C2)[C@H](O)[C@H](O)[C@@H]1O
inactive: outcome [3] | outcome [18] | outcome [19]

COCC(C)OC(=O)c1c(N)n(Cc2ccco2)c2nc3ccccc3nc12 (stereo not given)
inactive: Potency [17] > 20.6 µM

O=[N+]([O-])c1ccccc1Cl
inactive: Potency [1] > 92 µM | Potency [2] > 92 µM | activation [15] -0.478% and -0.511% | max response [16] 10.4% and -3.52%

Cc1ccc2ccccc2c1C
inactive: Potency [1] > 92 µM | Potency [2] > 92 µM | activation [15] 1.49% | max response [16] 9.36%

N#CC(Cl)Cl
inactive: Potency [1] > 92 µM | Potency [2] > 92 µM | outcome [3] | activity change, negative = cytotoxicity [4] 13.8% | outcome [5] | Potency [7] | caspase-3 activation [8] -4.27% [at 91.7 µM, primary cells freshly taken from rat, solvent-only wells 0%, staurosporine 100%] | Potency [9] | Potency [10] | Potency [11] | activation [15] 1.8% | max response [16] -22.9%
active: Potency [12] 12.6 µM | Potency [13] 12.6 µM | Potency [14] 25.1 µM

Nc1ccccc1C(=O)OCCc1ccccc1
inactive: Potency [1] > 92 µM | Potency [2] > 92 µM | activity change, negative = cytotoxicity [4] -14.5% | outcome [5] | outcome [6] | Potency [7] | caspase-3 activation [8] -20.4% | Potency [9] | Potency [10] | Potency [11] | Potency [12] | Potency [13] | Potency [14] | max response [16] 0.51%
active: Potency [15] 44.7 µM

O=[N+]([O-])C(Br)Br
inactive: outcome [5] | outcome [6] | Potency [7] | caspase-3 activation [8] 2.88% | Potency [9] | Potency [10] | activation [15] 1.61% | max response [16] -11.4%
active: activity change, negative = cytotoxicity [4] -119% | Potency [11] 25.1 µM | Potency [12] 10 µM | Potency [13] 12.6 µM | Potency [14] 15.8 µM

Oc1cc2c(cc1O)[C@H]1c3ccccc3CN[C@@H]1CC2
inactive: Potency [17] > 46 µM | outcome [3] | outcome [18] | outcome [19]

CC(C)C[C@H](NC(=O)[C@@H]1CCCN1C(=O)[C@@H](N)Cc1ccc(O)cc1)C(=O)NCC(N)=O (H-YPLG-NH2)
inactive: Potency [17] > 20.6 µM

CN(C)c1ccc(N=O)cc1
inactive: Potency [1] > 92 µM | outcome [3] | outcome [5] | outcome [6] | Potency [7] | caspase-3 activation [8] -9.93%
active: Potency [2] 42.1 µM | Potency [4] 31.6 µM | Potency [9] 5.01 µM | Potency [10] 6.31 µM | Potency [11] 1.26 µM | Potency [12] 1 µM | Potency [13] 1.26 µM | Potency [14] 1.58 µM | Potency [15] 70.8 µM

C(=NC1CCCCC1)=NC1CCCCC1
inactive: Potency [1] > 92 µM | Potency [2] > 92 µM | outcome [3] | outcome [5] | outcome [6] | Potency [7] | caspase-3 activation [8] 5.14% | Potency [9] | Potency [10] | Potency [11] | activation [15] 2.78% and 1.69%
active: Potency [4] 10 µM | Potency [13] 50.1 µM | Potency [16] 7.94 µM
